{
  "source": "PubChem BioAssay (EPA / NIEHS)",
  "note": "Calls of active or inactive are those of the source. Rule for the calls: active = hit-call score of the fitted dose curve at least 0.9, where 1 is the maximum; inactive = score below 0.9.",
  "data": [
    {"experiment": "ATG_SREBP_CIS: Attagene CIS-FACTORIAL HepG2 Assay for human Sterol Regulatory Element Binding (SREBP) (AID 2282962)", "details": "HepG2 Attagene cis-factorial SREBP reporter, mRNA; actives raise or lower the signal", "experimental": "ATG_CIS is a cell-based, multiplexed-readout assay that uses HepG2, a human liver cell line, with measurements taken at 24 hours after chemical dosing in a 24-well plate.ATG_SREBP_CIS is one of 52 assay component(s) measured or calculated from the ATG_CIS assay. It is designed to make measurements of mRNA induction, a form of inducible reporter, as detected with fluorescence intensity signals by Reverse transcription polymerase chain reaction (RT-PCR) and Capillary electrophoresis technology.Data from the assay component ATG_SREBP_CIS was analyzed into 1 assay endpoint. This assay endpoint, ATG_SREBP_CIS, was analyzed with bidirectional fitting relative to DMSO as the negative control and baseline of activity. Using a type of inducible reporter, measures of mRNA for gain or loss-of-signal activity can be used to understand the reporter gene at the transcription factor-level as they relate to the gene SREBF1. Furthermore, this assay endpoint can be referred to as a primary readout, because this assay has produced multiple assay endpoints where this one serves a reporter gene function. To generalize the intended target to other relatable targets, this assay endpoint is annotated to the dna binding intended target family, where the subfamily is basic helix-loop-helix leucine zipper.\nHuman liver HepG2 cells are transiently transfected with multiple reporter transcription units (MRTUs) in 6-well plates using FuGene 6 reagent (Roche; 3 ml FuGene/1 mg DNA). The MRTU constructs are regulated by a cis-regulating element (promoter). […] A major difference between the CIS and TRANS system is that in CIS activities of endogenous TFs are measured, whereas the TRANS assay evaluates changes in activities of exogenous, chimeric NR-Gal4 proteins. […] At the end of 24 hour incubation, total RNA was isolated using TriZol reagent (Invitrogen). The isolated RNA is then reverse-transcribed using oligo(dT) primer and Mo-MLV reverse transcriptase (Invitrogen) with DNAse I (Ambion) treatment for 30 min. The one-tenth of the produced cDNA was amplified by PCR using Taq DNA polymerase (Invitrogen) and two reporter sequence-specific primers. The PCR products were fluorescently labeled by primer extension with 6-arboxyfluorescein (6-FAM) 5'-labeled reporter sequence-specific primer (2 min at 95 C, 20 s at 68 C and 10 min at 72 C) and these products were digested with 5U of HpaI (New England Biolabs) for 2h at 37 C. The fragments were purified using Qiaquick PCR columns (Qiagen), analyzed on an ABI 3130xL genetic analyzer (Applied Biosystems) with peak positions identified by using a set of X-rhodamine (ROX)-labeled MapMarker1000 molecular weight standards (BioVentures). The raw capillary electrophoresis data was processed using Attagraph software (Attagene).", "values": [
      {"smiles": "CC1(C(=O)Nc2ccc(O)c(Cl)c2Cl)CCCCC1", "AC50": "23.1 µM (active)"},
      {"smiles": "C#CCC1=C(C)C(OC(=O)C2C(C=C(C)C)C2(C)C)CC1=O", "note": "(stereo not given)", "AC50": "31 µM (active)"},
      {"smiles": "CCCOc1nn(C(=O)NS(=O)(=O)c2ccccc2C(=O)OC)c(=O)n1C", "outcome": "inactive"},
      {"smiles": "CSc1nnc(C(C)(C)C)c(=O)n1N", "outcome": "inactive"},
      {"smiles": "C#CC(C)(C)NC(=O)c1cc(Cl)cc(Cl)c1", "AC50": "50 µM (active)"},
      {"smiles": "C=C(C)[C@H]1Cc2c(ccc3c2O[C@@H]2COc4cc(OC)c(OC)cc4[C@@H]2C3=O)O1", "AC50": "0.00445 µM (active)"},
      {"smiles": "CC(C)[C@H](C(=O)O[C@H](C#N)c1cccc(Oc2ccccc2)c1)c1ccc(Cl)cc1", "outcome": "inactive"},
      {"smiles": "CON=C(C(=O)OC)c1ccccc1CON=C(C)c1cccc(C(F)(F)F)c1", "outcome": "inactive"},
      {"smiles": "CCC(=NOC/C=C/Cl)C1=C(O)CC(C2CCOCC2)CC1=O", "note": "(stereo not given)", "outcome": "inactive"},
      {"smiles": "Cc1cc(C2CC2)nc(Nc2ccccc2)n1", "AC50": "12.6 µM (active)"},
      {"smiles": "CC[C@H](C)[C@H]1O[C@]2(C=C[C@@H]1C)C[C@@H]1C[C@@H](C/C=C(\\C)[C@@H](O[C@H]3C[C@H](OC)[C@@H](O[C@H]4C[C@H](OC)[C@@H](NC)[C@H](C)O4)[C@H](C)O3)[C@@H](C)/C=C/C=C3\\CO[C@@H]4[C@H](O)C(C)=C[C@@H](C(=O)O1)[C@]34O)O2", "outcome": "inactive"},
      {"smiles": "COc1ccc(C(=CC(=O)N2CCOCC2)c2ccc(Cl)cc2)cc1OC", "outcome": "inactive"},
      {"smiles": "CCOP(=S)(OCC)OC(Cl)C(Cl)(Cl)Cl", "note": "(stereo not given)", "AC50": "38.5 µM (active)"},
      {"smiles": "CCc1cccc(CC)c1N(COC)C(=O)CCl", "outcome": "inactive"},
      {"smiles": "CCOP(=S)(Oc1cnc(C(C)(C)C)nc1)OC(C)C", "note": "(stereo not given)", "AC50": "23.2 µM (active)"},
      {"smiles": "Cc1nn(-c2cc(NS(C)(=O)=O)c(Cl)cc2Cl)c(=O)n1C(F)F", "outcome": "inactive"},
      {"smiles": "CCCCOC(=O)[C@@H](C)Oc1ccc(Oc2ccc(C#N)cc2F)cc1", "outcome": "inactive"},
      {"smiles": "COP(=O)(OC)SCn1c(=O)oc2cc(Cl)cnc21", "outcome": "inactive"},
      {"smiles": "Nc1nc(N)nc(NC2CC2)n1", "outcome": "inactive"},
      {"smiles": "COP(=O)(NC(C)=O)SC", "note": "(stereo not given)", "outcome": "inactive"},
      {"smiles": "FC(F)C(F)(F)OCC(Cn1cncn1)c1ccc(Cl)cc1Cl", "note": "(stereo not given)", "AC50": "13.2 µM (active)"},
      {"smiles": "CCNc1nc(Cl)nc(NC(C)(C)C#N)n1", "outcome": "inactive"},
      {"smiles": "C[N+]1(C)CCCCC1", "outcome": "inactive"},
      {"smiles": "O=c1ccc(=O)[nH][nH]1", "outcome": "inactive"},
      {"smiles": "CCc1cccc(C)c1N(C(=O)CCl)C(C)COC", "note": "(stereo not given)", "outcome": "inactive"},
      {"smiles": "N#CSCSC#N", "outcome": "inactive"},
      {"smiles": "CCOP(=S)(OCC)SCCSCC", "AC50": "29.5 µM (active)"},
      {"smiles": "CNC(=O)ON=C(C)SC", "outcome": "inactive"},
      {"smiles": "CNC(=O)ON=C(SC)C(=O)N(C)C", "AC50": "50 µM (active)"},
      {"smiles": "O=[N+]([O-])c1cc(C(F)(F)F)c(Cl)c([N+](=O)[O-])c1Nc1ncc(C(F)(F)F)cc1Cl", "outcome": "inactive"},
      {"smiles": "CCCCSP(=O)(SCCCC)SCCCC", "AC50": "20.1 µM (active)"},
      {"smiles": "CC(=NC#N)N(C)Cc1ccc(Cl)nc1", "outcome": "inactive"},
      {"smiles": "CCCCOC(=O)c1ccccc1C(=O)O", "outcome": "inactive"},
      {"smiles": "CC1=NNC(=O)N(/N=C/c2cccnc2)C1", "outcome": "inactive"},
      {"smiles": "CCCOCC(=Nc1ccc(Cl)cc1C(F)(F)F)n1ccnc1", "AC50": "7.5 µM (active)"},
      {"smiles": "CCC(=O)Nc1ccc(Cl)c(Cl)c1", "AC50": "50 µM (active)"},
      {"smiles": "CCOP(=O)(NC(C)C)Oc1ccc(SC)c(C)c1", "note": "(stereo not given)", "AC50": "19.6 µM (active)"},
      {"smiles": "CCCCN(CC)c1c([N+](=O)[O-])cc(C(F)(F)F)cc1[N+](=O)[O-]", "outcome": "inactive"},
      {"smiles": "CCCSP(=O)(OCC)SCCC", "outcome": "inactive"},
      {"smiles": "CCOC(=O)CC(SP(=O)(OC)OC)C(=O)OCC", "note": "(stereo not given)", "outcome": "inactive"}
    ]}
  ]
}
